# Laboratory results: the supplement of paper PMC10849652
# Of roughly 7,900 targets only a part is listed; those with a hit were picked by preference. About 0.6% of all pairs of compound and target were hits. A number with no mark means an inactive call.
# How the values were obtained:
# Test in all cases: log2 fold change, soluble protein after heating vs DMSO (PISA); higher = thermal stabilisation; K562 cells, 10 uM, 30 min; active = over 0.2 and 3.5 SD of the protein, either way, in both replicates (recomputed)
# [1] = compound: C/C(=N\NC(=O)C1=CC(=CC=C1)S(=O)(=O)N2CCOCC2)/C3=C(C=CC(=C3)Cl)O
# Summary of the method: (§1)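 Thermal stability values are relative to control samples and come from duplicates. They are expressed as log2 fold changes. For measurement, K562 cells (2×10^6 cells/mL) received 10 μM compound for 30 min, and aliquots were heated for 3 min over 48°C-58°C, pooled, and extracted at 4°C in PBS with 0.5% NP-40. Soluble protein, the supernatant after 21,000xg for 90 min, was quantified by TMTpro 16plex LC-MS/MS with equalised channel sums.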
# [2] = compound: C1=CC(=C(C=C1Cl)C2=NC3=NC=CN=C3C(=N2)NC4=CC=NC=C4)F
# Summary of the method: as §1
# [3] = compound: C1=CC2=C(C=CC(=C2)/C=C\3/C(=O)NC(=NCC4=CC=CS4)S3)N=C1
# Summary of the method: as §1
# [4] = compound: C1=CC=C2C(=C1)C3=NNC4=CC=CC(=C43)C2=O
# Summary of the method: as §1
# [5] = compound: C1CCN(C1)C(=O)NC2=CC=CC(=C2)NC3=NC=C(C(=N3)NCCC4=CN=CN4)Br
# Summary of the method: as §1
# [6] = compound: C1CN(CCC1(CC2=CC=C(C=C2)Cl)N)C3=NC=NC4=C3C=CN4
# Summary of the method: as §1
# [7] = compound: CC(=O)c1cnc2ccc(-c3cc(Cl)c(O)c(Cl)c3)nc2c1N[C@H]1CC[C@H](CN(C)C)CC1
# Summary of the method: as §1
# [8] = compound: CC(C)(O)CC(=O)NCCn1ccc2ncnc(Nc3ccc(Oc4cccc(C(F)(F)F)c4)c(Cl)c3)c21
# Summary of the method: as §1
# [9] = compound: CC1=C(C2=C(C=C1)C(=O)C3=CC=CC=C3N2CCCN)C
# Summary of the method: as §1
# [10] = compound: C#Cc1cccc(Nc2ncnc3cc(OCCOC)c(OCCOC)cc23)c1 [erlotinib]
# Summary of the method: as §1
# [11] = compound: C1=CC(=CC=C1C2=NC3=C(N2)C=C(C=C3)C(=O)N)OC4=CC=C(C=C4)Cl
# Summary of the method: as §1
# [12] = compound: C1COCCN1CCN2C3=CC=CC=C3N=C2NC(=O)C4=CC(=CC=C4)[N+](=O)[O-] [IRAK-1-4 Inhibitor I]
# Summary of the method: as §1
# [13] = compound: CC(C)C1=C2N=C(C=C(N2N=C1)NCC3=CC=CC=C3)NCCCCCCN
# Summary of the method: as §1
# [14] = compound: CC(C)N(C[C@H]1O[C@@H](n2cnc3c(N)ncnc32)[C@H](O)[C@@H]1O)[C@H]1C[C@@H](CCc2nc3cc(C(C)(C)C)ccc3[nH]2)C1 [pinometostat]
# Summary of the method: as §1
# [15] = compound: C1=CC2=NC=CN=C2C=C1/C=C/3\C(=O)NC(=O)S3
# Summary of the method: as §1
# [16] = compound: C1=CC=C(C=C1)C2=NC(=C(N2)C3=CC=NC=C3)C4=CC(=C(C=C4)Cl)O
# Summary of the method: as §1
# [17] = compound: CC(C)(C)Cn1c(N)nc2ccc(-c3[nH]c(C(C)(C)C)nc3-c3ccc(F)cc3)nc21 [ralimetinib]
# Summary of the method: as §1
# [18] = compound: CC(C)C[C@@H](C=O)NC(=O)[C@H](CC(C)C)NC(=O)[C@H](CC(C)C)NC(=O)OCc1ccccc1
# Summary of the method: as §1
# [19] = compound: CC1=C(C(CC(=O)N1)C2=CC=C(C=C2)C(F)(F)F)C(=O)NC3=C(C=C4C(=C3)C=NN4)F
# Summary of the method: as §1
# [20] = compound: C=CC(=O)N1CCC[C@@H](n2nc(-c3ccc(Oc4ccccc4)cc3)c3c(N)ncnc32)C1 [ibrutinib]
# Summary of the method: as §1
# Chain of UniProt P55210 (P55210 whole entry, looked up): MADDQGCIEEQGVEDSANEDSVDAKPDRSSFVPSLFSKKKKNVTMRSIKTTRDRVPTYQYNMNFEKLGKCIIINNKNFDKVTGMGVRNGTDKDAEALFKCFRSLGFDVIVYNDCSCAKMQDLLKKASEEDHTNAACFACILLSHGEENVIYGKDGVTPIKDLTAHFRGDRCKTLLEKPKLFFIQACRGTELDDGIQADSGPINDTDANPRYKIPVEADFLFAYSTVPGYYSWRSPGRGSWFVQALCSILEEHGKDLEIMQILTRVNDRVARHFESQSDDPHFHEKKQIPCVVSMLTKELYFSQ
# Chain of UniProt Q2TAC2 (Q2TAC2 whole entry, looked up): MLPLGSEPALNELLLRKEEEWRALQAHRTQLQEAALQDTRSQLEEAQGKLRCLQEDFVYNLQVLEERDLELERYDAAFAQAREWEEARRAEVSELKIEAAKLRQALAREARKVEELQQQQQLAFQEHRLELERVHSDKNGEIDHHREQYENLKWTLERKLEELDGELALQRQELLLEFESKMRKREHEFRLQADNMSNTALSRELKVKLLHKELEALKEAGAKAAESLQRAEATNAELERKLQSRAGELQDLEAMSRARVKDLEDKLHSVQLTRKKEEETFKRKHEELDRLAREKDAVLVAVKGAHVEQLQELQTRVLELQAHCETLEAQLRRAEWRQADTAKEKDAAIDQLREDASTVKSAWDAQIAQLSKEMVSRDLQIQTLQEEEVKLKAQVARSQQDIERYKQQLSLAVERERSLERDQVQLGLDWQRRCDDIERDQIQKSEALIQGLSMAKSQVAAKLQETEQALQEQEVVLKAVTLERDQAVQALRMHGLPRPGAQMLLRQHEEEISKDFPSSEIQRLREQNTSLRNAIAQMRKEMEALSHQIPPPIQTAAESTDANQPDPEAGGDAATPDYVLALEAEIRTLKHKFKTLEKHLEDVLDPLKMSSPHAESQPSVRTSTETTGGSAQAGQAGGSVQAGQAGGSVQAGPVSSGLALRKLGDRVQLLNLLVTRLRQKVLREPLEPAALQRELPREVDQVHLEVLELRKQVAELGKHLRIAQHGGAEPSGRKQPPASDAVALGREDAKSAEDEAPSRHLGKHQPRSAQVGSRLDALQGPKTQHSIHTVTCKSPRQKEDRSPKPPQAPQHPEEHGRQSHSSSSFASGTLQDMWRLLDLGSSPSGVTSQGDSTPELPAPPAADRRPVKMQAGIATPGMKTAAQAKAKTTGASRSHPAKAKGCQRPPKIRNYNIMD
# Chain of UniProt O14936 (O14936 whole entry, looked up): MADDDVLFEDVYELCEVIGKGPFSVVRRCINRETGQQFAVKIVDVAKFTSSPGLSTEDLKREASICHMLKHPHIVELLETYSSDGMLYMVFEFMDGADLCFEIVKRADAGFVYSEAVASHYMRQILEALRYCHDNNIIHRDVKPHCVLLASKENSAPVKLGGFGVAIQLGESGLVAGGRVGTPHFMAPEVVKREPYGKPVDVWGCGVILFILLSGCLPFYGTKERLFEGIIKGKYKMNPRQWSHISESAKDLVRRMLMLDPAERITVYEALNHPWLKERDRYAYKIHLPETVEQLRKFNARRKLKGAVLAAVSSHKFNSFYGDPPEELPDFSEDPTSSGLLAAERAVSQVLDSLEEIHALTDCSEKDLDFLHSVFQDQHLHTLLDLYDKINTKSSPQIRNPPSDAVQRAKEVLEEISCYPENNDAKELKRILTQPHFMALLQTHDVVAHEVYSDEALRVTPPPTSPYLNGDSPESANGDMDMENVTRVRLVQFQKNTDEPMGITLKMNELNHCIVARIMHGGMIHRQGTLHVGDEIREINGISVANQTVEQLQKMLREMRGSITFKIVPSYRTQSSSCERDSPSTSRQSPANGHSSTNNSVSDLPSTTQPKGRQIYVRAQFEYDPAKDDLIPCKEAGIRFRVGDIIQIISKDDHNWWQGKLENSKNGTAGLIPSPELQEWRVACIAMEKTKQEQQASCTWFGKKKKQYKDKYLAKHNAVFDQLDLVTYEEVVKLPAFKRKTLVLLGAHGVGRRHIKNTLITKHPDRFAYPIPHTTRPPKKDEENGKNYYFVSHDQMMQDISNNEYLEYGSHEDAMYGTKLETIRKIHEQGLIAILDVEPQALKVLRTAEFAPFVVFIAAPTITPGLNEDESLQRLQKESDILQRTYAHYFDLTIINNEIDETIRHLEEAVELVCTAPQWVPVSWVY
# Chain of UniProt P33552 (P33552 whole entry, looked up): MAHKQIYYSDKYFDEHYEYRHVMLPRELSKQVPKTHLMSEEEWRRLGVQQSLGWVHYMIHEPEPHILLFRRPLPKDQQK
# Chain of UniProt Q9HCH3 (Q9HCH3 whole entry, looked up): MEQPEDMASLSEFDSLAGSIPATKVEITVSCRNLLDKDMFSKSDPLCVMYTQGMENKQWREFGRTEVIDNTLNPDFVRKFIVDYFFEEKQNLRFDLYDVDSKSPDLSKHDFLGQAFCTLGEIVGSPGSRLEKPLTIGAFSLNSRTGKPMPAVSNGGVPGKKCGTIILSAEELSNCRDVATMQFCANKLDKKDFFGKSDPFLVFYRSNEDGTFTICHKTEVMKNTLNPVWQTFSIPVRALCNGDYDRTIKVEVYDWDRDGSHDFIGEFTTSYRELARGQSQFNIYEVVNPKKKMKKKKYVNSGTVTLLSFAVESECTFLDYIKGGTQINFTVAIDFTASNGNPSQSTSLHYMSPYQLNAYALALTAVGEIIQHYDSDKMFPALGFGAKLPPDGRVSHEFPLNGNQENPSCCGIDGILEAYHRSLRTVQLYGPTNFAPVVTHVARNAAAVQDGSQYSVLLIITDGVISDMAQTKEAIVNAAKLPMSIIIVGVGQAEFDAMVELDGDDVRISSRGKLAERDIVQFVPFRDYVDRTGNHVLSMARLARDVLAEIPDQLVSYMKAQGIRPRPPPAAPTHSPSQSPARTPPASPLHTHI
# Chain of UniProt Q9UK58 (Q9UK58 whole entry, looked up): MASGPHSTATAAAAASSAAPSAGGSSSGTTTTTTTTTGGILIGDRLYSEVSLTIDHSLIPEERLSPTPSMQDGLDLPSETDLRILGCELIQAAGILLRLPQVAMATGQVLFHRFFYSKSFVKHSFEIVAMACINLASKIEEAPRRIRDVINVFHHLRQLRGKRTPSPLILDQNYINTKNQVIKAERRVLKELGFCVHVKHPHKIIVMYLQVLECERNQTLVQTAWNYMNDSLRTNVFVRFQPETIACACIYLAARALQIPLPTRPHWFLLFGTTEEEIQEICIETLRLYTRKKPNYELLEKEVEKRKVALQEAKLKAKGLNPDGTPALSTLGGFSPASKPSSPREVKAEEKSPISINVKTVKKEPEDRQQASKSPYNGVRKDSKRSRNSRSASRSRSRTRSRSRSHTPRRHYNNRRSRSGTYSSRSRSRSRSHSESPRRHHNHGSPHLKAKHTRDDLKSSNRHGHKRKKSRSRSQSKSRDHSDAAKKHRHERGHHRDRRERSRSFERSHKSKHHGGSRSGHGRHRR
# Chain of UniProt Q9H257 (Q9H257 whole entry, looked up): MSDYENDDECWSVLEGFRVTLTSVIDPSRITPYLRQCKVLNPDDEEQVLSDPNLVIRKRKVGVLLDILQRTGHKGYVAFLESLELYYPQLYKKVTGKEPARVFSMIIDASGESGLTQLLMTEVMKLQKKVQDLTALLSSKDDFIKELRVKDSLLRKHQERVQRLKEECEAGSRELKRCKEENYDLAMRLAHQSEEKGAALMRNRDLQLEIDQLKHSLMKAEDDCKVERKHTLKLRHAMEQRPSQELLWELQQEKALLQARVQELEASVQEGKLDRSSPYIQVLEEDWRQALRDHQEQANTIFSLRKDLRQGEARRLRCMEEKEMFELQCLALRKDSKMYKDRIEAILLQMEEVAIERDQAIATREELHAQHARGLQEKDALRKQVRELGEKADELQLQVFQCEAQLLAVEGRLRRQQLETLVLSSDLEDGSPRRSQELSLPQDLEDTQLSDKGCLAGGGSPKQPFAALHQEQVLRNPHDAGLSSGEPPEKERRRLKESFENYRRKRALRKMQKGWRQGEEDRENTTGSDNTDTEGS
# Chain of UniProt Q9UJA2 (Q9UJA2 whole entry, looked up): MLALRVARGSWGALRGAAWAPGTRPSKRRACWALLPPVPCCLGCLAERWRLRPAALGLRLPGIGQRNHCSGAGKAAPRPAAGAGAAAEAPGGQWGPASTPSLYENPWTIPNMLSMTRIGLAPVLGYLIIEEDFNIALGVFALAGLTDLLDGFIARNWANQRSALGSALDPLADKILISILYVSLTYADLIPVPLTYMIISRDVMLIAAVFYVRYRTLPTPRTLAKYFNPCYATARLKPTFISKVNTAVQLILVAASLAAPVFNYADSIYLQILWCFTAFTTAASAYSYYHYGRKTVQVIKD
# Chain of UniProt Q14194 (Q14194 whole entry, looked up): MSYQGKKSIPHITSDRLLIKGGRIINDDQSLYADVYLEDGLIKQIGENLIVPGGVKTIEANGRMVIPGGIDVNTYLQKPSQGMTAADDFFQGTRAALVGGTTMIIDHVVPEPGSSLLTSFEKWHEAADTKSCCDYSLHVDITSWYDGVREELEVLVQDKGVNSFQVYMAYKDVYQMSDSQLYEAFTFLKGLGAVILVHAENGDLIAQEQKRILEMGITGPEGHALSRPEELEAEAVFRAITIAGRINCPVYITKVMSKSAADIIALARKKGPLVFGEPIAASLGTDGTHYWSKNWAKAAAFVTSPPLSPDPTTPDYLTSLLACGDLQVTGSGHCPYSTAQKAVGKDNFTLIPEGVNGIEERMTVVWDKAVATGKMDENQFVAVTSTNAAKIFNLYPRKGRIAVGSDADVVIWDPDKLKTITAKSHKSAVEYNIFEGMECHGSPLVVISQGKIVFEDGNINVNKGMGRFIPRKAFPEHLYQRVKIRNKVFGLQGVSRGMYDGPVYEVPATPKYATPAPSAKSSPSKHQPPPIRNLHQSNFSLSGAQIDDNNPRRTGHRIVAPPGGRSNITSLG
# Chain of UniProt Q96GV9 (Q96GV9 whole entry, looked up): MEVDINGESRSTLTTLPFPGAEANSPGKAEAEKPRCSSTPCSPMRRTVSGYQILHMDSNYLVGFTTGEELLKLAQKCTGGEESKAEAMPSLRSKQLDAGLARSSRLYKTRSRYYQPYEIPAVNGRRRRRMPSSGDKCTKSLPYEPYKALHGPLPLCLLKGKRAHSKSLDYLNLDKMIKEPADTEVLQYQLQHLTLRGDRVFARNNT
Target,log2 fold change [1],log2 fold change [2],log2 fold change [3],log2 fold change [4],log2 fold change [5],log2 fold change [6],log2 fold change [7],log2 fold change [8],log2 fold change [9],log2 fold change [10],log2 fold change [11],log2 fold change [12],log2 fold change [13],log2 fold change [14],log2 fold change [15],log2 fold change [16],log2 fold change [17],log2 fold change [18],log2 fold change [19],log2 fold change [20]
C5orf30 (UniProt Q96GV9),0.267,-0.056,0.062,-0.347,0.01,0.128,-0.917 (active),0.059,-0.284,,,,,,,,,,,
CASK (UniProt O14936),-0.07,,0.038,-0.136,,,-0.483 (active),,,-0.018,0.01,0.036,0.177,0.081,,,,,,
CLN3 (UniProt Q13286),,0.025,,,0.055,0.026,,-0.011,-0.147,0,0.162,0.106,-0.532 (active),-0.113,0.117,-0.05,-0.05,-0.043,0.054,
CLINT1 (UniProt Q14677),-0.106,-0.12,-0.176,0.031,-0.097,-0.057,0.059,0.221,-0.114,,,,,0.058,0.035,,,,0.099,
CCNT2 (UniProt O60583),0,-0.105,-0.029,-0.08,-0.176,-0.027,-0.797 (active),0.059,-0.062,,,,,,,-0.025,0.191,0.116,0.011,
CASP10 isoform 4 (UniProt Q92851),0.138,0.026,0.124,-0.04,-0.13,-0.21,0.083,-0.13,0.262,,,-0.132,,0.047,-0.046,0.051,0.095,-0.015,0.021,-0.083
CCNL1 (UniProt Q9UK58),,,,,,,,,,-0.001,0.094,,-0.188,,,,,,,
CHPT1 (UniProt Q8WUD6),0.181,0.24,0.078,-0.024,-0.004,0.01,0.023,0.223,0.044,,,,,,,0,-0.132,-0.002,0.26,
COPS3 isoform 2 (UniProt Q9UNS2),-0.24,-0.075,0.214,-0.126,0.176,-0.052,-0.191,-0.097,0.053,,,0.098,,0.071,-0.125,-0.568,-0.214,0.258,0.046,-0.015
CRLS1 (UniProt Q9UJA2),,,,,-0.019,0.074,,,-0.005,-0.034,0.019,-0.03,0.036,-0.071,,,,,-0.032,
CARD9 (UniProt Q9H257),0.211,,-0.184,-0.058,,,-0.255,,,-0.173,0.056,-0.181,0.071,0.202,,0.129,0.15,0.178,,
CKS2 (UniProt P33552),0.125,,0.116,-0.032,0.022,0.02,-0.168,,-0.058,,,,,,-0.001,,,,0.047,-0.087
CFAP47 (UniProt Q6ZTR5),-0.734 (active),0.053,0.355,0.132,,,0.153,0.006,,,,,,,-0.123,,,,,-0.109
"CCDC187, A0A1W2PQX5",-0.124,-0.079,0.169,0.013,,,-0.14,0.201,,,,,,,,-0.055,-0.237,0.001,-0.11,
CCDC57 (UniProt Q2TAC2),,0.031,,,0.012,0.026,,-0.007,0.012,0.044,-0.051,0.067,0.041,-0.04,-0.021,0.003,0.005,0.05,0.042,-0.021
CEP128 (UniProt Q6ZU80),-0.163,,0.199,-0.037,0.141,-0.003,-0.022,,0.1,,,-0.149,,0.012,0.158,,,,,-0.055
CLCN5 isoform 2 (UniProt P51795),,,,,-0.098,-0.011,,,0.009,-0.009,0.064,-0.019,-0.29,0.061,,0.125,-0.154,-0.004,0.021,
COMMD3-BMI1 (UniProt R4GMX3),-0.043,-0.051,0.077,-0.169,-0.191,0.095,0.055,-0.003,-0.071,,,,,,,,,,0.028,
CASP7 isoform 3 (UniProt P55210),,-0.105,,,,,,-0.003,,0.133,0.217,,0.035,,0.118,,,,0.064,-0.005
CNN1 (UniProt P51911),0.062,0.055,0.063,0.041,-0.129,0.118,-0.086,-0.071,0.145,,,,,,,,,,0.144,
CPNE5 (UniProt Q9HCH3),,,,,0.087,-0.879 (active),,,-0.225,0.074,-0.175,,-0.209,,,,,,,
CD68 (UniProt P34810),,,,,,,,,,-0.13,0.022,,-0.535 (active),,0.094,,,,,0.057
CLPTM1L (UniProt G5E9Z2),0.109,0.492,-0.139,0.174,0.145,0.272,-0.03,-0.556,-0.201,,,,,,0.284,,,,0.106,
CA1 (UniProt E5RIF9),,0.096,,,0.014,-0.453,,-0.052,-0.02,,,,,,0.135,,,,,0.161
CRMP1 isoform 2 (UniProt Q14194),-0.273,,0.101,-0.037,0.088,-0.014,-0.224,,0.181,-0.1,0.009,,0.124,,-0.011,,,,0.196,0.038
